The term AC50 denotes the midpoint of the concentration-response curve, whichever way the signal moves.

Outcome and AC50 data for 40 compounds are collected here from PubChem BioAssay (EPA / NIEHS).

Structures are written as SMILES. The source made the active and inactive calls. Rule for the calls: active = hit-call score of the fitted dose curve at least 0.9, where 1 is the maximum; inactive = score below 0.9.

Read-out in this assay: urokinase plasminogen activator (uPA), PLAU (gene 5328)
The assay is described as follows: BSK_KF3CT_uPA: BioMAP Diversity Plus: KF3CT Assay for urokinase plasminogen activator (uPA) Biomarker Activity (AID 2283075). The following applies: primary human keratinocytes with fibroblasts; actives raise or lower the signal. How it is done: BSK_KF3CT is a cell-based, multiplexed-readout assay that uses keratinocytes and foreskin fibroblasts, a human skin primary cell co-culture, with measurements taken at 24 hours after chemical dosing in a 96-well plate.BSK_KF3CTA is an assay component measured in the BSK_KF3CT assay. It measures uPA antibody related to regulation of gene expression using ELISA technology.Data from the assay component BSK_KF3CTA was analyzed into 1 assay endpoint. This assay endpoint, BSK_KF3CTA, was analyzed with bidirectional fitting relative to DMSO as the negative control and baseline of activity. Using a type of binding reporter, gain or loss-of-signal activity can be used to understand changes in the signaling as they relate to the gene PLAU. Furthermore, this assay endpoint can be referred to as a primary readout, because this assay has produced multiple assay endpoints where this one serves a signaling function. To generalize the intended target to other relatable targets, this assay endpoint is annotated to the protease intended target family, where the subfamily is serine protease.
The levels of cell surface (or secreted, indicated by the prefix "s") biomarker endpoints were measured by ELISA. Overt cytotoxicity to cells in confluent adherent cultures (all systems other than the BT system) was assessed by measuring total protein levels using sulforhodamine B (SRB) staining in parallel cultures at the time of biomarker measurements, indicated as SRB endpoints. For proliferation assays for adherent cell types, individual cell types are cultured at sub-confluence and relative cell numbers quantified by SRB staining at time points optimized for each system (48 h: 3C and CASM3C systems; 72 h: BT and HDF3CGF systems; 96 h: SAg system). SRB was performed by staining cells with 0.1% SRB after fixation with 10% TCA and reading wells at 560 nm.Viability and proliferation of PBMC (T cells) was quantified by Alamar Blue reduction for the SAg and BT systems. For PBMC viability (referred to as PBMC Cytotoxicity within the assay endpoint names), cells were plated (75,000/well in a 96-well plate) and then chemical samples added for 1 h before addition of activators, SEB and TSST-1 (20 ng/mL final concentration each). Cells were incubated for 90 h. Then, Alamar Blue (20 uL/well) (Invitrogen, Cat DAL1100) was added for 6 h, and the plates were read with a fluorescence microplate reader at 546/580 nm (excitation/emission). For PBMC proliferation, cells were plated and activated as above but incubated for only 16 h prior to addition of Alamar Blue. Plates were read after 6 h.
As for `CCCCC(CC)COC(=O)/C=C\C(=O)OCC(CC)CCCC` (stereo not given), the result was inactive.

Regarding `CC1COc2ccccc2N1C(=O)C(Cl)Cl` (stereo not given), the AC50 is 0.0271 µM (active).

Regarding `Cc1ccc(O)c(C(C)(C)C)c1`, the AC50 was 36.6 µM (active).

On to `N#Cc1ccc(CC(=NNC(=O)Nc2ccc(OC(F)(F)F)cc2)c2cccc(C(F)(F)F)c2)cc1`, for which the outcome was inactive.

As for `CC(=O)/C=C/C1=C(C)CCCC1(C)C`, the outcome was inactive.

As for `OC1OC[C@@H](O)[C@H](O)[C@H]1O` (stereo not given in full), the outcome was inactive.

In the case of `OC[C@H]1O[C@H](O[C@]2(CCl)O[C@H](CCl)[C@@H](O)[C@@H]2O)[C@H](O)[C@@H](O)[C@H]1Cl`, the result was inactive.

`c1ccc2c(c1)c1cccc3ccc4cccc2c4c31`: the AC50 is 0.0439 µM (active).

Regarding `CC(C)c1ccc(C(C)C)cc1`, the outcome was inactive.

In the case of `O=[N+]([O-])c1cc(C(F)(F)F)ccc1Cl`, the result was inactive.

As for `O=P(c1ccccc1)(c1ccccc1)c1ccccc1`, the result was inactive.

Consider `CCCCCCCCC=O`, for which the outcome was inactive.

Consider `c1ccc2sc(SN(C3CCCCC3)C3CCCCC3)nc2c1`, for which the result was inactive.

Consider `CN(CCOc1ccc(CC2SC(=O)NC2=O)cc1)c1ccccn1` (stereo not given), for which the AC50 was 0.016 µM (active).

For `BrC1CCC(Br)C(Br)CCC(Br)C(Br)CCC1Br` (stereo not given), the AC50 was 4.69 µM (active).

As for `O=C(O)c1cn(-c2ccc(F)cc2)c2cc(N3CCNCC3)c(F)cc2c1=O`, the outcome was inactive.

As for `Nc1cc([N+](=O)[O-])ccc1Cl`, the result was inactive.

For the compound `C#C[C@]1(O)CC[C@H]2[C@@H]3CCC4=Cc5oncc5C[C@]4(C)[C@H]3CC[C@@]21C`, the result was inactive.

On to `C=C[Si](OCC)(OCC)OCC`, for which the result was inactive.

For the compound `CC1CCC(C(C)CS)CC1S` (stereo not given), the AC50 is 33.7 µM (active).

For the compound `COC(=O)c1ccc(C)cc1`, the result was inactive.

`C[C@H]1C[C@@H]2[C@H]([C@@H](O)C[C@@]3(C)[C@H]2CC[C@]3(O)C(=O)CO)[C@@]2(C)C=CC(=O)C=C12`: the outcome was inactive.

With `CCCCC/C=C/C=C/C=O`, the AC50 is 31.4 µM (active).

On to `C=CCOC(=O)CCC1CCCCC1`, for which the outcome was inactive.

In the case of `O=C1OC2(c3cc(Br)c(O)c(Br)c3Oc3c2cc(Br)c(O)c3Br)c2c(Cl)c(Cl)c(Cl)c(Cl)c21`, the AC50 is 3.89 µM (active).

In the case of `CC(=O)[C@H]1CC[C@H]2[C@@H]3CC=C4C[C@@H](O)CC[C@]4(C)[C@H]3CC[C@]12C`, the result was inactive.

Turning to `CCCCCCCCCCCCCCCCCC(=O)OCC(CC)CCCC` (stereo not given), the outcome was inactive.

In the case of `O=C(O)C[C@H](O)C[C@H](O)/C=C/c1c(C2CC2)nc2ccccc2c1-c1ccc(F)cc1`, the outcome was inactive.

Regarding `O=C(O)c1ccc([N+](=O)[O-])cc1`, the result was inactive.

Regarding `Nc1cc([N+](=O)[O-])ccc1O`, the result was inactive.

Take `CCCCCCCCCC=O`: the result was inactive.

Turning to `O=C(O)c1cn(C2CC2)c2cc(N3CCNCC3)c(F)cc2c1=O`, the result was inactive.

Consider `CC(C)(COC(=O)c1ccccc1)COC(=O)c1ccccc1`, for which the result was inactive.

For the compound `COc1cc(C=O)ccc1OC(=O)C(C)C`, the outcome was inactive.

With `CC(C)Oc1ccccc1O`, the result was inactive.

For `CC(=O)OCCC(C)CC(C)(C)C` (stereo not given), the result was inactive.

Regarding `CCc1c(C)cc(N)c(CC)c1N`, the result was inactive.

Consider `C=C(C)C(=O)O[C@H]1C[C@@H]2CC[C@@]1(C)C2(C)C`, for which the AC50 is 13.8 µM (active).

Turning to `CCC(=O)OCc1ccccc1`, the outcome was inactive.

As to `NCCNCCN`, the result was inactive.
